For 5 molecules, composite z-score and z-score results are on record in PubChem BioAssay.

Active and inactive are the calls of the source.

Assay [1] in a line: binders of probe aFSTL3 on microarray, primary screen, stem cell growth factor project, biochemical, small-molecule microarray, fluorescence 635/667 (AID 1064).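 Note: measures binding of the biotinylated anti-FSTL3 antibody to printed compounds.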 Conditions: higher = more signal.
Assay [2] is described as follows: binders from COS7 lysate, DM2A8 probe, primary screen, torsin A project, cell lysate, small-molecule microarray, fluorescence 635/667 (AID 1065). To be noted: higher = more signal, COS7 lysate expressing mutant human TOR1A.
Assay [3] can be described thus: binders of probe aFGF2 on microarray, primary screen, stem cell growth factor project, biochemical, small-molecule microarray, fluorescence 635/667 (AID 1067).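 Note: measures binding of biotinylated aFGF2 protein to printed compounds on slides; z-score merges feature fluorescence and signal-to-noise across triplicate slides.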 Conditions: higher = more signal.
A short description of assay [4]: binders of probe aFGF10 on microarray, primary screen, stem cell growth factor project, biochemical, small-molecule microarray, fluorescence 635/667 (AID 1071).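 Note: score merges 667 nm spot intensity and signal to noise from triplicate slides.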 To be noted: higher = more signal.
Assay [5] concerns the target Neurogenic locus notch homolog protein 2 (Homo sapiens) (UniProt Q04721). Kind of assay: Notch2 binders on small-molecule microarrays, primary screen, biochemical, small-molecule microarray, 635 nm fluorescence, stem cell growth factors (AID 1073). To be noted: Notch2 binding, higher = more signal.
Assay [6] addresses Pro-neuregulin-1, membrane-bound isoform (Homo sapiens) (UniProt Q02297). As to the kind of experiment: NRG1 binders on small-molecule microarrays, primary screen, psychiatric disease protein project, biochemical, small-molecule microarray, fluorescence 635/667 (AID 1075).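 Note: score combines 667 nm spot fluorescence with signal to noise.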 To be noted: NRG1 binding, 635 nm fluorescence, higher = more signal.
The subject of assay [7] is Neuregulin-1 EGF-like domain. Kind of assay: binders of neuregulin-1 EGF-like domain, primary screen, biochemical, small-molecule microarray, 635 nm fluorescence (AID 1081).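 Note: binding of the protein to compounds printed on small-molecule microarray slides.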 Conditions: small-molecule microarray binding, higher = more signal.
Assay [8] can be described thus: FRG1 promoter luciferase signal modulators, primary screen, FRG1 inhibition for FSHD, cell-based, C2C12 myotubes, firefly/Renilla luciferase, luminescence (AID 1084). Conditions: higher = more signal, called active from +8 up or from −8 down.
A short description of assay [9]: binders of probe aFST on microarray, primary screen, stem cell growth factor project, biochemical, small-molecule microarray, fluorescence 635/667 (AID 1086).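 Note: score merges 667 nm fluorescence with signal-to-noise of each printed compound spot.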 Conditions: higher = more signal.
Assay [10] is described as follows: binders of probe aHhip on microarray, primary screen, stem cell growth factor project, biochemical, small-molecule microarray, fluorescence 635/667 (AID 1087).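 Note: score merges spot fluorescence at 667nm with spot signal to noise ratio.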 Conditions: higher = more signal.
Assay [11] has as its system PRMT1 (protein arginine N-methyltransferase 1). As to the kind of experiment: PRMT1 binders on small-molecule microarrays, primary screen, biochemical, small-molecule microarray, 635 nm fluorescence (AID 1088).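 Note: binding of Prmt1 protein to compounds spotted on small-molecule microarray slides.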 Conditions: small-molecule microarray binding, higher = more signal.
Assay [12] is described as follows: yeast growth modulation, basal conditions, primary screen, YJM789 clinical isolate, OD600, 24 h (AID 1089).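 Note: growth of clinical yeast isolate S. cerevisiae YJM 789 seeded 1000 cells per well; test concentration not given here.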 To be noted: S. cerevisiae YJM789 growth, higher = more signal, called active from +8 up or from −8 down.
Assay [13] can be described thus: fission yeast growth modulation, primary screen, strain 972, OD600, 24 h, no modulator (AID 1090).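 Note: basal condition with compound alone and no growth modifier present; test concentration not given here.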 To be noted: S. pombe 972 growth, higher = more signal, called active from +8 up or from −8 down.
The nature of assay [14]: S. cerevisiae growth modulation with rapamycin, primary screen, strain BY4716, OD600, 96 h (AID 1091). Note: test concentration not given here. To be noted: higher = more signal, called active from +8 up or from −8 down.
Assay [15] has as its target Torsin-1A-interacting protein 2 (Homo sapiens) (UniProt Q8NFQ8). As to the kind of experiment: LULL1 binders on small-molecule microarray, primary screen, cell lysate, human LULL1 lysate, 635/667 nm fluorescence (AID 1092).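 Note: score merges per-feature 667 nm fluorescence with signal-to-noise.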 To be noted: hLULL1 lysate binding, 635 nm fluorescence, higher = more signal.
Assay [16] in a line: E. coli growth modulation, two-sided OD650, primary screen, E. coli filamentation project, strain DRC41, 24 h (AID 1093).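 Note: MC1000 strain lacking acrAB efflux and sulA so SOS filamentation is blocked; test concentration not given here.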 To be noted: OD650, 24 h, higher = more signal, called active from +8 up or from −8 down.
Assay [17] in a line: small-molecule microarray binders of probe aLefty2, primary screen, biochemical, biotinylated probe, 635/667 nm fluorescence (AID 1094).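 Note: score merges spot fluorescence near 667 nm with spot signal-to-noise ratio.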 To be noted: higher = more signal.
For assay [18], the system named is Noggin (protein binding on small-molecule microarray). As to the kind of experiment: Noggin binders on small-molecule microarray, primary screen, biochemical, 635/667 nm fluorescence (AID 1095).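 Note: score merges 667 nm feature fluorescence with signal to noise over triplicate slides.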 To be noted: 635 nm fluorescence, higher = more signal.
The target of assay [19] is Neurogenic locus notch homolog protein 3 (Homo sapiens) (UniProt Q9UM47). Kind of assay: NOTCH3 binders on small-molecule microarray, primary screen, biochemical, 635/667 nm fluorescence (AID 1096). To be noted: NOTCH3 binding, 635 nm fluorescence, higher = more signal.
A short description of assay [20]: small-molecule microarray binders of probe aEGFR, primary screen, biochemical, biotinylated probe, 635/667 nm fluorescence (AID 1097).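 Note: probe is a biotinylated anti-EGFR antibody binding compounds printed on slides; score combines fluorescence near 667 nm and signal to noise of each spot.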 Conditions: higher = more signal.

Pro-neuregulin-1, membrane-bound isoform (Homo sapiens), sequence (Q02297 whole entry, looked up, the tested form may be a part, canonical isoform): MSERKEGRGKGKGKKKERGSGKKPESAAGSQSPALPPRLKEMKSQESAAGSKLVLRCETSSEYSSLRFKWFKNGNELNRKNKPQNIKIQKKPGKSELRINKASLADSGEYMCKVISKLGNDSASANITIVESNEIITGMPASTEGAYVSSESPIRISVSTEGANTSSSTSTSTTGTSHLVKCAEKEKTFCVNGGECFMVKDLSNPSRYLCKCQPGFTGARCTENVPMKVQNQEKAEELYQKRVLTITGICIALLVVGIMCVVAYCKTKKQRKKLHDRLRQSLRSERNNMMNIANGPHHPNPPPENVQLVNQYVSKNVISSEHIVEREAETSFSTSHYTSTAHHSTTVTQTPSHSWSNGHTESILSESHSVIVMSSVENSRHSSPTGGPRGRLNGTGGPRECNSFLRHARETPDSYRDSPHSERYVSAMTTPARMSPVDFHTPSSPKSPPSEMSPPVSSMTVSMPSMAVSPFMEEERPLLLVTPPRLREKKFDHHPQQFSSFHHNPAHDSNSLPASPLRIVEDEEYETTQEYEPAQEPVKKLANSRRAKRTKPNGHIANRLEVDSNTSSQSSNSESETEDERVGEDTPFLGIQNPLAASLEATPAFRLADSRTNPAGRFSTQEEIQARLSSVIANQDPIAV
Torsin-1A-interacting protein 2 (Homo sapiens), sequence (Q8NFQ8 whole entry, looked up): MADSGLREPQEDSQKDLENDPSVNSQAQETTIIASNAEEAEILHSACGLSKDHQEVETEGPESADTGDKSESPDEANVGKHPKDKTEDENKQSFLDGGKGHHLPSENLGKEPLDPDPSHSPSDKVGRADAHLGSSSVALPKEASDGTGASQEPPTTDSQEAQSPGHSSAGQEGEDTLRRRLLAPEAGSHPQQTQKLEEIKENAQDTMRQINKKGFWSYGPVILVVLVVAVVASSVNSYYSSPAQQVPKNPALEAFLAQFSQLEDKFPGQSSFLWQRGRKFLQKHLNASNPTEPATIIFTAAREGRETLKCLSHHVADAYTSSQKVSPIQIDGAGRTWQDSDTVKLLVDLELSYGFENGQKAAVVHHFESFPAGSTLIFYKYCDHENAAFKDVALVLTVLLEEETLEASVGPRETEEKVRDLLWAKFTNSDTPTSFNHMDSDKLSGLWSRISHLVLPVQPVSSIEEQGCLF
Neurogenic locus notch homolog protein 2 (Homo sapiens), sequence (Q04721 whole entry, looked up, canonical isoform): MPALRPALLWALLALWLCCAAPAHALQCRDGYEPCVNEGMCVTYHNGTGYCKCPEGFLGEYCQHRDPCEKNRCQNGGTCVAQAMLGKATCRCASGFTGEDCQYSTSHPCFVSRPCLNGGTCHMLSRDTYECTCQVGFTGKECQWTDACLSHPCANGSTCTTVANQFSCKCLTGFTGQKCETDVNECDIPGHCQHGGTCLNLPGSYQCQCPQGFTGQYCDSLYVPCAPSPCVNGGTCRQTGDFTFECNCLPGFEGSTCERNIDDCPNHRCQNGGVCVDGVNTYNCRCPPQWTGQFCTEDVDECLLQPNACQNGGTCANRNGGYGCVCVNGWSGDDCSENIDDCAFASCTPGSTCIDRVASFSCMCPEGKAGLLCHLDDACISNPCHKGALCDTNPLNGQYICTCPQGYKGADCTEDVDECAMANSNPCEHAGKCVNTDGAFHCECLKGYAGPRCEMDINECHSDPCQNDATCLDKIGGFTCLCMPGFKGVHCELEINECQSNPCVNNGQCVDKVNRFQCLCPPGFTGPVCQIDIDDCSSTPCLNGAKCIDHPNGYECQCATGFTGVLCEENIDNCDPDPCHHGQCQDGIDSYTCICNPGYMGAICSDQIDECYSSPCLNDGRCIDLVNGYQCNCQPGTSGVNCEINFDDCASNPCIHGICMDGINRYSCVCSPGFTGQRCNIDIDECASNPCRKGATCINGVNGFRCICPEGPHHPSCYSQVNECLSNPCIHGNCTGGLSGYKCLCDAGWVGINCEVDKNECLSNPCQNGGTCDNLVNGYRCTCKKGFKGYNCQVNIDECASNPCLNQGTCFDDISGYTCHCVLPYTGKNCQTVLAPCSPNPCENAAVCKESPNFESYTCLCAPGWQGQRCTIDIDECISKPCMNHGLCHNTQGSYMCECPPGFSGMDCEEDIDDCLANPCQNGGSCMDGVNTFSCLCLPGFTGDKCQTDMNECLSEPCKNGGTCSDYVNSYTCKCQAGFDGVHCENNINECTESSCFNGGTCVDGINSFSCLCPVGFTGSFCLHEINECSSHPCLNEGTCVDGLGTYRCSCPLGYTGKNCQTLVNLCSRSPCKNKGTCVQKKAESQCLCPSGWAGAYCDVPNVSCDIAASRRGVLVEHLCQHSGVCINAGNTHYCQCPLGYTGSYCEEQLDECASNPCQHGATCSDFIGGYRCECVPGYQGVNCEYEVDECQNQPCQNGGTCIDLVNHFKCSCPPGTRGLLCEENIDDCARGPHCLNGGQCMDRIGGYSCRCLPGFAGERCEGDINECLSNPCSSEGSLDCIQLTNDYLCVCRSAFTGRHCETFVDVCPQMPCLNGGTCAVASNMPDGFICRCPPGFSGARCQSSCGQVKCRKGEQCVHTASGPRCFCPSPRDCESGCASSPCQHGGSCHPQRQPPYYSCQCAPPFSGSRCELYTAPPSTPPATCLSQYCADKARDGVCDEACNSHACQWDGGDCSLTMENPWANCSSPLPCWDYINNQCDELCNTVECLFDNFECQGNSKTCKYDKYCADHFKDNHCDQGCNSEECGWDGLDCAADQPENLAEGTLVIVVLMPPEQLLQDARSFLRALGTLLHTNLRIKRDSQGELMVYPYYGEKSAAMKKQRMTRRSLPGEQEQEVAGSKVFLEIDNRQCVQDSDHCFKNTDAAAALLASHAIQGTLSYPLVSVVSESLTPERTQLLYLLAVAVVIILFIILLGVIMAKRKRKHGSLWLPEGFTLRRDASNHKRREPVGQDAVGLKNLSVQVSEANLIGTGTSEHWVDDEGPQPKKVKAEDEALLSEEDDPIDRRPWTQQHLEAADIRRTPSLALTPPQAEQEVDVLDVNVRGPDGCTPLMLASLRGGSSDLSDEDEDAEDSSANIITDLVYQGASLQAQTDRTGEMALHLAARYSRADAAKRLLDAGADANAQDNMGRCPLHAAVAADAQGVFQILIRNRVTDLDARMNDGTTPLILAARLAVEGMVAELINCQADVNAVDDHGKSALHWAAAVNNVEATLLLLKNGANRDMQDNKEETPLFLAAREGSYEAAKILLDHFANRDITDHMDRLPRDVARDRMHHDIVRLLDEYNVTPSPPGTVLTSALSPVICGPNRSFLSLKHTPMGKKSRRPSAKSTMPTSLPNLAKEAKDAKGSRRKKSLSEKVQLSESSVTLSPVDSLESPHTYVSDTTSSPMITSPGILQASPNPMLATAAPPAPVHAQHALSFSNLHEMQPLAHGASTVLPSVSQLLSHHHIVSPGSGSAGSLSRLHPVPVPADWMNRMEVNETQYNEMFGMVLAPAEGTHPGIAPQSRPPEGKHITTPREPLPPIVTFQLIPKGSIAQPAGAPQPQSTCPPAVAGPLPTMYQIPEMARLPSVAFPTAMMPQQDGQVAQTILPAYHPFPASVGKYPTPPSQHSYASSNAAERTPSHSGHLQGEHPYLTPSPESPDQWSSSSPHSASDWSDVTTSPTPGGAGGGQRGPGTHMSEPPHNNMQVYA

Consider `COc1ccc([Si](C)(C)[C@@H]2[C@@H](CCn3cc(CCO)nn3)O[C@]3(C(=O)N(Cc4ccc(N5C(=O)c6cccc7cccc5c67)cc4)c4ccccc43)[C@H]2C)cc1`, for which the composite z-score in assay [1] is -0.279; in [2], 0.749; in assay [3], -0.0656; in assay [4], -0.0139; in assay [5], 0.142; in assay [6], 1.26. Further, the composite z-score in assay [7] was 0.742; in assay [9], 0.299; in assay [10] it was 0.154; in assay [11], 1.51; in [15], 0.986; in [17], -0.0564. The composite z-score in assay [18] is 0.376; in assay [19], 0.802; in [20], -0.0138. Moreover, the z-score in assay [8] is -3.48 (inactive); in assay [12], 0.0277 (inactive); in assay [13], 0.858 (inactive); in [14] it was 12.7 (active); in assay [16] it was 2.61 (inactive).

For the molecule `C=CCNC(=O)[C@@H]1[C@H]2C(=O)O[C@H](c3ccccc3)[C@H](c3ccccc3)N2[C@H](c2ccc(O)cc2)[C@@]12C(=O)N(C(=O)OCCOC)c1ccc(C#Cc3ccc(OC)cc3)cc12`, the composite z-score in assay [1] is -0.828; in assay [2] it was 0.974; in assay [3], -0.0761; in assay [4], 0.856; in assay [5], 1.34; in assay [6] it was 1.41. Also, the composite z-score in assay [7] was 1.16; in assay [9] it was 0.316; in assay [10], -0.0994; in assay [11], 1.55; in assay [15], 2.08; in assay [17], -0.111. Moreover, the composite z-score is 0.605 in assay [18], 1.12 in [19] and -0.0674 in assay [20]. Further, the z-score in assay [8] is -0.374 (inactive); in assay [12], 0.342 (inactive); in [13], 0.1 (inactive); in assay [14] it was 2.6 (inactive); in assay [16] it was 2.2 (inactive).

In the case of `COCCCNC(=O)[C@@]1(C)c2ccccc2C(=O)N(Cc2cc(F)cc(C(F)(F)F)c2)[C@H]1c1ccc(CO)cc1`, the composite z-score in assay [1] was 1.57; in assay [2], -0.12; in assay [3] it was -0.145; in assay [4], -0.103; in assay [5], -1.19; in assay [6], 0.595. Moreover, the composite z-score is 1.45 in assay [7]; -0.738 in assay [9]; -0.196 in assay [10]; 0.851 in assay [11]; 2.32 in [15]; 0.584 in assay [17]. Besides, the values for the composite z-score in assay [18], in assay [19] and in [20] were -1.44, -1.22 and -0.293, respectively. Besides, the z-score in assay [8] is -1.65 (inactive); in assay [12] it was 1.65 (inactive); in assay [13] it was -0.351 (inactive); in assay [14], 0.459 (inactive); in assay [16] it was 0.985 (inactive).

As to `CC(C)C(=C=CC[C@@H](O)c1ccc(CO)o1)CCO`, the composite z-score was -0.416 in assay [1]; 0.443 in assay [2]; 0.007 in [3]; 0.768 in assay [4]; -0.298 in assay [5]; 0.632 in [6]. For the same molecule, the composite z-score is 1.19 in assay [7]; -0.304 in [9]; 0.065 in [10]; 0.821 in assay [11]; 1.28 in assay [15]; -0.237 in assay [17]. The results for the composite z-score in assay [18], in assay [19] and in [20] were 0.852, 0.116 and -0.191, respectively. For the same molecule, the z-score in assay [8] was 0.136 (inactive); in assay [12] it was 1.15 (inactive); in [13] it was -1.09 (inactive); in [14], -0.24 (inactive); in assay [16], 1.17 (inactive).

Regarding `O=C(O)[C@H]1C[C@H]2C(=O)NCC(=O)N2[C@H]1c1cccc(OCCO)c1`, the composite z-score was 2.86 in assay [1]; 0.942 in [2]; 0.0568 in assay [3]; -0.213 in assay [4]; 0.29 in [5]; 1.41 in assay [6]. Also, the composite z-score in [7] stood at 0.986; in assay [9], 1.98; in assay [10] it was 0.745; in [11], 1.23; in assay [15] it was 1.51; in assay [17] it was 0.0889. For the same molecule, the composite z-score in assay [18] amounted to 0.0133; in assay [19], 0.446; in assay [20] it was 0.108. Besides, the z-score was 5.62 (inactive) in [8]; -1.63 (inactive) in assay [12]; -2.01 (inactive) in assay [13]; -1.11 (inactive) in assay [14]; 2.5 (inactive) in assay [16].
